Measurements: PubChem BioAssay (NCATS)
Results filed as inconclusive are left out. The source made the active and inactive calls. Unless noted, the call rests on the fitted dose curve; in most records, active means well fitted curve in the direction sought with a large enough effect; inconclusive means small, poorly fitted or top-dose-only effect, or another doubt; inactive means no such curve, though single readings can be large; an effect the other way counts as inactive or inconclusive.

Legend:
[1] = qHTS profiling for inhibitors of Plasmodium falciparum (DD2) proliferation (AID 743323; call rule not given here); settings: lower = more inhibition; at 28.7 µM (top of the series) unless noted
Outline: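 SYBR Green fluorescence (ex 485, em 535 nm) of lysed cultures gives parasite DNA content; wells normalized to artemisinin (0.29 uM) and DMSO controls. Infected red cells: 0.3% parasitemia, 2.5% hematocrit, 72 h, 37 C.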

[2] = qHTS profiling for inhibitors of Plasmodium falciparum (HB3) proliferation (AID 743324); settings: Plasmodium falciparum HB3 blood-stage proliferation; at 28.7 µM (top of the series) unless noted;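 further: 100% = DMSO vehicle wells and 0% = artemisinin-treated control wells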
Outline: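 P. falciparum HB3 grown in erythrocytes (0.3% parasitemia, 2.5% hematocrit final) with compound for 72 h at 37 C, 5% CO2. Parasite DNA detected by SYBR Green after saponin/triton lysis overnight; normalized to 0.29 uM artemisinin and DMSO.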

[3] = qHTS profiling of the MIPE4 collection as inhibitors of Plasmodium falciparum (3D7) proliferation (AID 743344; call rule not given here;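 further: scaled between DMSO vehicle wells and 0.29 µM artemisinin as full inhibition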); settings: P. falciparum 3D7 in erythrocytes, SYBR Green DNA fluorescence, 72 h; at 28.5 µM (top of the series) unless noted
Outline: (§1)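 Erythrocytes infected with P. falciparum (0.3% parasitemia, 2.5% hematocrit) incubated with compounds 72 h at 37 C, 5% CO2. Lysis with saponin/Triton buffer containing SYBR Green I, overnight at room temperature in the dark; DNA fluorescence (485/535 nm) normalised to 0.29 uM artemisinin and DMSO.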

[4] = qHTS profiling of the MIPE4 collection as inhibitors of Plasmodium falciparum (DD2) proliferation (AID 743345; call rule not given here); settings: P. falciparum Dd2 in erythrocytes, SYBR Green DNA, 72 h; at 28.5 µM (top of the series) unless noted
Outline: as §1

[5] = qHTS profiling of the MIPE4 collection as inhibitors of Plasmodium falciparum (DD2) proliferation (Rep 2) (AID 743346; call rule not given here); settings: P. falciparum Dd2 in erythrocytes, SYBR Green DNA, 72 h; at 28.5 µM (top of the series) unless noted
Outline: as §1

[6] = qHTS profiling of the MIPE4 collection as inhibitors of Plasmodium falciparum (HB3) proliferation (AID 743347; call rule not given here;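 further: plate controls were DMSO vehicle wells for no effect and artemisinin wells for full effect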); settings: P. falciparum HB3 in erythrocytes, SYBR Green DNA, 72 h; at 28.5 µM (top of the series) unless noted
Outline: as §1

[7] = High-throughput drug toxicity screening in the BPDCN cell line Gen2.2 (AID 1224824; call rule not given here); settings: Gen2.2 BPDCN cells; at 45.8 µM (top of the series) unless noted
Outline: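 CellTiter-Glo luminescence read after 48 h compound exposure at 37 C defines viability; percent activity set with DMSO as 100% and bortezomib (9.2 uM final) as 0%. 500 exponentially growing cells per well, RPMI plus 10% FBS.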

[8] = High-throughput drug toxicity screening in the BPDCN cell line Cal-1 (AID 1224825; call rule not given here); settings: Cal-1 BPDCN cell viability, qHTS; at 45.8 µM (top of the series) unless noted
Outline: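 500 Cal-1 cells/well, RPMI + glutamine + 10% FBS (phenol red-free); cpd added by pin tool; 48 h, 37C, 5% CO2; CTG 15 min RT, lumi read. Normalised: DMSO 100%, bortezomib 9.2 uM 0%.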

[9] = qHTS assay for measurement of the activity of small molecule inhibitors on Zika virus induced Caspase-3 activity in human iPSC derived neural progenitor cells (hNPCs) (AID 1224857); further: nearly all actives have a fitted effect of over 65% in size; further: potency means the concentration at half of the fitted maximal effect
Outline: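 After overnight (16–20 h) culture at 350 cells/well, hNPCs get compound, then ZIKV 2 FFU/cell one hour later. Six hours on, Caspase-Glo 3/7 is added and luminescence measured.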

[10] = qHTS Screen of the MIPE 4.0 Collection Against Ewings Sarcoma (RDES) (AID 1259252); further: nearly all actives have a fitted effect of over 35% in size; further: potency means the concentration at half of the fitted maximal effect
Outline: (§2)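 After a 4 h attachment period in RPMI/5% FBS, cells were pin-dosed with test compounds; DMSO served as negative and 9.2 uM bortezomib (final) as positive control. Luminescent CellTiter-Glo signal at 48 h defined viability.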

[11] = qHTS Screen of the MIPE 4.0 Collection Against Ewings Sarcoma (TC71) (AID 1259253); further: potency means the concentration at half of the fitted maximal effect; nearly all actives have a fitted effect of over 40% in size
Outline: as §2

[12] = qHTS Screen of the MIPE 4.0 Collection Against Ewings Sarcoma (TC32) (AID 1259256); further: nearly all actives have a fitted effect of over 45% in size; further: potency means the concentration at half of the fitted maximal effect
Outline: as §2

[13] = Identifying Small Molecule Inhibitors of Pancreatic Cancer Stem Cells (A278, Adherent) (AID 1259361); further: nearly all actives have a fitted effect of over 35% in size
Outline: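 Adherent (2D) versus sphere (3D) formats; spheres generated 14 d in SCM beforehand. Compound transferred by pin tool after 4 h, 48 h incubation, CellTiter-Glo endpoint.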

[14] = qHTS assay to identify small molecule inhibitors of chordoma cells - UCH-2 (AID 1259356); further: on the % scale 0 is the no-effect control and ±100 the full control effect
[15] = Identifying Small Molecule Inhibitors of Pancreatic Cancer Stem Cells (A2780, Spheroid) (AID 1259357); settings: Potency: A2780 spheroid viability;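 further: compound exposure lasted 48 h before the ATP luminescence read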; further: potency means the concentration at half of the fitted maximal effect
Outline: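 Cytotoxicity read by CellTiter-Glo luminescence after 48 h compound exposure at 37C; percent activity scaled between DMSO-treated cells and cell-free wells. Spheroid formats used cells pre-formed 14 days in stem cell media on hydrogel.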

[16] = qHTS assay for measurement of the activity of small molecule inhibitors on Zika virus induced Caspase-3 activity in human astrocytoma cells (AID 1224859);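 further: plate controls were ZIKV-infected untreated cells for no effect and uninfected cells for full effect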
Outline: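 Inhibition of Zika-induced caspase-3/7 activity: SNB-19 cells, 1 h compound pretreatment, ZIKV 2 FFU/cell for 6 h at 37 C, Caspase-Glo luminescence read-out.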

[17] = Identifying Small Molecule Inhibitors of Pancreatic Cancer Stem Cells (Panc1, Spheroid) (AID 1259359);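 further: compound exposure lasted 48 h before reading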
Outline: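 Monolayer and spheroid cultures are compared. Spheroids form over 14 days in stem cell medium on hydrogel-coated low-attachment plates, then are exposed to compound for 48 h before CellTiter-Glo luminescence.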

[18] = qHTS Screen of the MIPE 4.0 Collection Against Ewings Sarcoma (EW8) (AID 1259255);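 further: 100% = DMSO-treated cells and 0% = medium-only wells without cells; nearly all actives have a fitted effect of over 35% in size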
Outline: as §2

[19] = qHTS assay to identify small molecule inhibitors of chordoma cells - UCH-1 (AID 1259355); further: on the % scale 0 is the no-effect control and ±100 the full control effect; nearly all actives have a fitted effect of over 55% in size
Outline: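 Seed 800 cells per well; incubate overnight at 37 C, 5% CO2. Add test compounds (15 concentrations), then the auranofin–topoisomerase-agent combination. Incubate 48hr, add CellTiter-Glo, wait 30min, read luminescence.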

CCCCn1c(=O)n(Cc2ccccc2F)c(=O)c2[nH]c(Cc3ccc(NC(C)=O)cc3)nc21
activity, percent of control [1]: 63.7%
remaining proliferation (% of control), lower = more inhibition [2]: 30.8%
parasite growth, % of DMSO control [3]: 115%
parasite growth remaining, % of DMSO control (lower = more inhibition) [4]: 85.9%
parasite growth, % of control (lower = inhibition) [5]: 43.7%
growth, % of control [6]: 314%
cell viability, % of control (lower = more cytotoxic) [7]: 50.4%
viability (% of control) [8]: 86%
Potency [9]: inactive
Potency [10]: inactive
Potency [11]: 20.9 µM (active)
Potency [12]: inactive
IC50 (viability decrease) [13]: 13.2 µM (active)

Fc1ccc(C(c2ccc(F)cc2)N2CCN(CC=Cc3ccccc3)CC2)cc1
outcome [14]: inactive

CNC(=O)c1cc(COc2nnc(Nc3ccc(Cl)cc3)c3ccoc23)ccn1
Potency [15]: inactive

C[C@@H](O[C@H]1OCCN(Cc2n[nH]c(=O)[nH]2)[C@@H]1c1ccc(F)cc1)c1cc(C(F)(F)F)cc(C(F)(F)F)c1
Potency [15]: 18.7 µM (active)

CCNC(=O)c1noc(-c2cc(C(C)C)c(O)cc2O)c1-c1ccc(CN2CCOCC2)cc1
activity, percent of control [1]: 0.689%
parasite growth, % of DMSO control [3]: 5.56%
parasite growth remaining, % of DMSO control (lower = more inhibition) [4]: 7.71%
parasite growth, % of control (lower = inhibition) [5]: 9.57%
growth, % of control [6]: 4.24%
cell viability, % of control (lower = more cytotoxic) [7]: 14.2%
Potency [9]: inactive
Potency [16]: inactive
Potency [10]: 0.105 µM (active)
Potency [11]: 0.118 µM (active)
Potency [12]: 0.059 µM (active)
Potency [17]: inactive
IC50 (viability decrease) [13]: 0.0037 µM (active)

CN1CC(=O)NC1=NC(=O)Nc1cccc(Cl)c1
parasite growth, % of DMSO control [3]: 78.1%
parasite growth remaining, % of DMSO control (lower = more inhibition) [4]: 83.9%
parasite growth, % of control (lower = inhibition) [5]: 23.4%
growth, % of control [6]: 98.8%
cell viability, % of control (lower = more cytotoxic) [7]: 3.29%
Potency [16]: inactive
Potency [10]: inactive
Potency [12]: inactive

Nc1ccc(-c2ccc3ncc4ccc(=O)n(-c5cccc(C(F)(F)F)c5)c4c3c2)cn1
activity, percent of control [1]: -0.278%
remaining proliferation (% of control), lower = more inhibition [2]: -1.3%
parasite growth, % of DMSO control [3]: 4.25%
parasite growth remaining, % of DMSO control (lower = more inhibition) [4]: 5.9%
parasite growth, % of control (lower = inhibition) [5]: 9.23%
growth, % of control [6]: 2.97%
cell viability, % of control (lower = more cytotoxic) [7]: 6.66%
Potency [9]: inactive
Potency [16]: inactive
Potency [10]: 0.0148 µM (active)
Potency [11]: 0.0083 µM (active)
Potency [15]: 0.743 µM (active)

OC[C@H]1O[C@@H](Oc2ccc(O)cc2)[C@H](O)[C@@H](O)[C@H]1O
parasite growth, % of DMSO control [3]: 82.1%
parasite growth remaining, % of DMSO control (lower = more inhibition) [4]: 94.8%
parasite growth, % of control (lower = inhibition) [5]: 127%
growth, % of control [6]: 93.4%
cell viability, % of control (lower = more cytotoxic) [7]: 146%
Potency [9]: inactive
Potency [16]: inactive
Potency [10]: inactive
Potency [11]: 18.7 µM (active)

CN1CC(=O)N2C(Cc3c([nH]c4ccccc34)[C@H]2c2ccc3c(c2)OCO3)C1=O (stereo partly specified)
parasite growth, % of DMSO control [3]: 14%
parasite growth remaining, % of DMSO control (lower = more inhibition) [4]: 17.5%
parasite growth, % of control (lower = inhibition) [5]: 23.9%
growth, % of control [6]: 11.5%
cell viability, % of control (lower = more cytotoxic) [7]: 110%
Potency [9]: 3.72 µM (active)
Potency [16]: inactive
Potency [10]: inactive
Potency [18]: inactive
Potency [12]: inactive
outcome [19]: inactive
outcome [14]: inactive

COc1cc(CNC(=O)CCCCC=CC(C)C)ccc1O
cell viability, % of control (lower = more cytotoxic) [7]: 145%
Potency [16]: inactive
Potency [10]: 5.9 µM (active)
Potency [11]: 16.6 µM (active)

CCc1cc(-c2n[nH]c(C)c2-c2ccc3c(c2)OCCO3)c(O)cc1O
activity, percent of control [1]: 90.4%
remaining proliferation (% of control), lower = more inhibition [2]: 74.6%
parasite growth, % of DMSO control [3]: 49.4%
parasite growth remaining, % of DMSO control (lower = more inhibition) [4]: 57.9%
parasite growth, % of control (lower = inhibition) [5]: 31.5%
growth, % of control [6]: 39.1%
cell viability, % of control (lower = more cytotoxic) [7]: 7.68%
Potency [9]: inactive
Potency [16]: inactive
Potency [10]: 9.35 µM (active)
Potency [11]: 8.33 µM (active)
Potency [12]: 4.18 µM (active)
